Assay outcomes as filed in PubChem.
A selection: hits, their analogues and other compounds. The true share with any hit is near 19%.
TDP1 inh – inhibitors of human tyrosyl-DNA phosphodiesterase TDP1. Q9NUW8. hit rate 0.28% among 350,000. Potency, µM (doses to about 130 µM), for inactives: at the highest dose activity change, negative = inhibition, usual class: inhibitors. AID 485290. recombinant TDP1, AlphaScreen DNA substrate cleavage; also: potency is read from the fitted curve at half-maximal effect; nearly all actives have a fitted effect of over 40% in size
Target sequence (Q9NUW8 whole entry, looked up): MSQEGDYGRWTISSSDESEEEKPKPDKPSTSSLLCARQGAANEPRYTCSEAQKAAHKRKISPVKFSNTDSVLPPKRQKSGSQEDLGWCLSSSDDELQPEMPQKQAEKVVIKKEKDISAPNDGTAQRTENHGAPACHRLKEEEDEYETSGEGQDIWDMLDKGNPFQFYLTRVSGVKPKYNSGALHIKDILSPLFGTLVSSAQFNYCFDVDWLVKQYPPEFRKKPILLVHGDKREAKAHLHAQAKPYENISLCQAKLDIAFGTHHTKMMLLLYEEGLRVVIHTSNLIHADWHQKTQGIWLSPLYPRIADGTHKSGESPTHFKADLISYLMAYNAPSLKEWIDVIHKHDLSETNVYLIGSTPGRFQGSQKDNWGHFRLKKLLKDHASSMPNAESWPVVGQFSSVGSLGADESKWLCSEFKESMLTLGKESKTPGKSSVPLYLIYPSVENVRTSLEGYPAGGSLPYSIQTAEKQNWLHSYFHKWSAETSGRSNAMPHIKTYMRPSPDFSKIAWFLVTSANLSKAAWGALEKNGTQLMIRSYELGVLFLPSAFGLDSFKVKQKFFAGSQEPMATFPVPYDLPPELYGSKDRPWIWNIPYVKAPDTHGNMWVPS
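AlphaScreen read-out: signal falls as enzyme removes the 3' tyrosine-FITC from a 5'-biotinylated DNA oligo (15 nM, 5 min, RT). Enzyme was E. coli-made recombinant Tdp1 at 1 nM, exposed to compound for 15 min beforehand; beads 10 ug/ml, 10 min.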
Giardia killer – kills Giardia lamblia; hit rate 0.15% among 340,000; AID 540267; activity change, % at 7.66 µM, hits read low; Giardia lamblia trophozoite viability; in the data active = activity change below about -80%; inconclusive = between about -30% and that limit;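 also: parasites exposed to compound for two days anaerobically before the ATP read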
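Giardia lamblia trophozoites (100 cells/well) were incubated with compounds for 48 h at 37 deg C under anaerobic conditions. Viability was read as ATP content by one-step luminescence after 15-30 min at room temperature.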
TDP1 cell noCPT – qHTS for Inhibitors of human tyrosyl-DNA phosphodiesterase 1 (TDP1): qHTS in cells in absence of CPT. DT40 Tdp1-/- hTDP1 cells, no CPT, ATP luminescence, 48 h. Potency, µM (doses to about 46.2 µM), for the others: at the highest dose activity change, negative = growth inhibition, actives largely listed as inhibitors. hit rate 15% among 420,000. AID 686978, 2013; also: potency is read from the fitted curve at half-maximal effect; nearly all actives have a fitted effect of over 55% in size
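Readout: luminescence from CellTiter-Glo after 30 min in the dark at RT. Cells: DT40 Tdp1-/- with stable hTDP1, 400/well. Exposure: compounds alone, ≥48 hr, 37 °C.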
IL1B secr inh – blocks inflammasome-driven IL-1 beta release; THP-1 LPS/ATP IL-1B secretion, AlphaLISA, 16 h; hits give low values; activity change, % at 57.5 µM; hit rate 4.7% among 360,000; AID 743279; in the data active = activity change below about -50%; inconclusive = mostly about -30% to -49%
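Secreted IL-1B measured by AlphaLISA bead assay after 16 h compound exposure of THP-1 cells; compounds (final up to 57.5 uM) added 1 h before LPS (250 ng/mL) and ATP (1.25 mM) stimulation; lower signal means less secretion.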
TDP1 cell CPT – growth inhibition of DT40 Tdp1-/-;hTDP1 cells with camptothecin (screen for TDP1 inhibitors). chicken DT40 Tdp1-/-;hTDP1 cells + 20 nM CPT, ATP luminescence, 48 h. Potency, µM (doses to about 46.2 µM), inactives show at the top dose activity change, negative = growth inhibition, usual class: inhibitors. hit rate 12% among 420,000; also: potency is read from the fitted curve at half-maximal effect; nearly all actives have a fitted effect of over 55% in size
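Chicken DT40 Tdp1-/- cells stably complemented with human TDP1 were seeded at 400 cells/well in medium containing 20 nM camptothecin, exposed to pin-transferred compounds, and grown at 37 °C for at least 48 hr. Viability was read as ATP luminescence.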
ELG1 DNA repair – blocks ELG1-dependent DNA repair in HEK293T cells | Potency, µM (highest dose often 46.1 µM), inactives show top-dose activity change, negative = inhibition, actives largely listed as inhibitors | AID 504467 | HEK293T ELG1-luciferase reporter, luminescence, 16 h; DNA damage induced by 5-fluorouridine | hit rate 2.3% among 330,000; also: potency is read from the fitted curve at half-maximal effect; nearly all actives have a fitted effect of over 55% in size
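HEK293T cells expressing luciferase-tagged ELG1 (2,000/well) received 5-Fluorouridine plus compound or DMSO for 16 hr at 37 °C. Luciferase was read by ONE-Glo luminescence after 30 min at room temperature.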
Starred values were filed as active, the others as inactive; ? = inconclusive; · = not tested or not shown; [ ] = another dose, or the depositor's remark. Unless noted, calls follow the shape of the dose curve; as a rule, active = well fitted curve in the direction sought with a large enough effect; inconclusive = small, poorly fitted or top-dose-only effect, or another doubt; inactive = no such curve, though single readings can be large; an effect the other way counts as inactive or inconclusive. % is scaled to controls: 0 for no effect and ±100 for the full control effect.

SMILES	TDP1 inh	Giardia killer	TDP1 cell noCPT	IL1B secr inh	TDP1 cell CPT	ELG1 DNA repair
CSCCC(NC(=O)c1ccccc1Br)C(=O)NNC(=O)c1ccco1 (centres undefined)	-5.3%	-16.3	-2.7%	15.0	?	13.1%
CCOC(=O)c1cnc2ccc(OC)cc2c1NCc1ccccc1	·	12.9	?	1.8	?	-28.8%
Cc1c(NC(=O)CC(=O)Nc2c(C)n(C)n(-c3ccccc3)c2=O)c(=O)n(-c2ccccc2)n1C	3.9%	15.7	-11.4%	12.1	-12.2%	-1.6%
COc1ccc(NC(=O)c2ccccc2NC(=O)CSc2ccc(Cl)cc2)cc1	-2.6%	-19.7	?	0.0	?	?
Cc1ccc(O)c(NC(=O)CSc2n[nH]c(-c3ccccc3)n2)c1	3.2%	-2.2	16.4µM*	88.0	?	4.4%
COc1cccc(C(O)c2nc(-c3cc(F)cc(F)c3)cs2)c1 (centres undefined)	·	·	?	-20.0	20.6µM*	·
COCCNC(=O)c1cnn2c(C(F)F)cc(-c3ccccc3)nc12	2.5%	-5.1	20.6µM*	1.6	?	?
Cc1ccc(C(=O)N2CCC(C(=O)c3c(C)cc(C)cc3C)CC2)cc1	·	-11.0	?	7.3	?	16.4µM*
O=C(Nc1cccc(O)c1)c1ccccc1[N+](=O)[O-]	2.7%	6.3	8.5%	5.3	-10.5%	-0.3%
COc1ccc2c(c1)CCc1cnoc1-2	·	-2.1	-21.9%	-17.1	-17.6%	·
N#Cc1ccccc1NC(=O)CSc1nnc(N)s1	-4.8%[12.3 µM]	·	-13.2%	·	0.6%	·
Cc1c(NN=C(C#N)C#N)c(=O)n(-c2ccccc2)n1C	2.5%	-19.4	?	-60.8*	-84.8%	5.8µM*
CC1CCCN(Cc2nc3c(c(=O)n(C)c(=O)n3C)n2Cc2c(F)cccc2Cl)C1 (centres undefined)	-2.1%	29.9	9.2µM*	7.5	8.2µM*	0.7%
COc1ccc(NC(=O)C2(C)CCN2C(=O)Cc2ccc(Cl)cc2Cl)cc1OC (centres undefined)	·	·	20.6µM*	-19.2	18.4µM*	·
Cc1cccc(C)c1Nc1c(-c2ccc(N3CCOCC3)cc2)nc2cnccn12	5.2%	-18.0	18.4µM*	2.6	?	-0.9%
CCN(Cc1ccccc1)C(=O)c1c(-c2ccccc2Cl)noc1C	·	-4.0	11.6µM*	27.6	?	13.0%
CC(C)(C)OC(=O)COc1cc(OCC(=O)OC(C)(C)C)c2c(=O)cc(-c3ccccc3)oc2c1	-9.6%	-6.2	18.4µM*	-67.4*	?	?
CN(c1ccc(Cl)cc1)S(=O)(=O)c1nnc(NC(=O)C2CCCCC2)s1	0.0%	·	-20.7%	·	-11.3%	·
CCCCCCN[C@H]1CCC2C3CC=C4C[C@@H](O)CC[C@]4(C)C3CC[C@@]21C (some centres undefined)	0.4%	-19.5	?	-2.0	16.4µM*	0.6%
CC1CCC(NC(=O)CN2C(=O)C3CC=CCC3C2=O)CC1 (centres undefined)	-2.2%	9.3	5.8µM*	-1.6	-9.9%	23.9%
O=C(NNC(=O)c1c(O)c2ccccc2[nH]c1=O)c1ccccc1Br	-5.2%	-4.4	?	-13.4	?	9.9%
Cc1ccc(S(=O)(=O)NC(=O)C2CCCCC2)cc1	0.0%[56.1 µM]	9.3	9.6%	8.8	-0.7%	5.9%
O=C(COC(=O)c1ccc(NS(=O)(=O)c2cccs2)cc1)NCc1ccco1	·	40.8	2.91µM*	7.6	4.11µM*	-25.9%
CCOc1ccc(S(=O)(=O)NCCC(=O)NCC2COc3ccccc3O2)cc1 (centres undefined)	0.5%	12.7	-5.4%	12.6	-17.8%	-1.7%
Cc1cccc(CN2CCN(C(c3ccccc3)c3ccc(Cl)cc3)CC2)c1 (centres undefined)	2.9%	-3.1	7.31µM*	20.1	?	0.3%
SMILES	TDP1 inh	Giardia killer	TDP1 cell noCPT	IL1B secr inh	TDP1 cell CPT	ELG1 DNA repair
C=CCn1c(=S)[nH]c2scc(-c3ccc(C)o3)c2c1=O	10.7%	-15.0	10.3µM*	46.1	?	?
NC(=O)COc1ccc(-n2cnnn2)cc1	·	-21.9	5.3%	-2.7	-2.4%	-10.8%
CC(=O)Nc1ccc(C2C(=O)c3ccccc3C2=O)cc1	·	-20.4	?	-19.3	-26.5%	?
COc1ccc(N(C(=O)CNC(=O)c2ccco2)C(C(=O)NC2CCCCC2)c2ccco2)cc1 (centres undefined)	4.2%	5.6	-4.5%	-6.4	-15.5%	1.5%
CN(C)CCN1C(=O)C2C(C(=O)Nc3cc(Cl)cc(Cl)c3)C3C=CC2(O3)C1C(=O)NC1CCCCC1 (centres undefined)	-0.5%	-17.3	-2.2%	-67.6*	3.6%	5.6%
Cc1ccc(Oc2nc(CN3CCOCC3)nc3sc4c(c23)CCC(C)C4)cc1 (centres undefined)	4.4%	-7.9	?	-57.3*	?	25.9µM*
COc1ccc(/C=C/C2=CCN(Cc3ccc(OC)cc3)CC2)cc1	7.4%	20.3	-27.8%	-21.6	-27.2%	?
Cc1onc(-c2ccccc2)c1C(=O)OCC(=O)c1ccc(F)cc1	·	·	23.1µM*	7.3	?	·
C=CCN1C(=O)/C(=C2\SC(N3CCOCC3)=NC2=O)c2cc(Br)ccc21	5.7%	11.8	?	16.1	23.1µM*	?
CCCNC(=O)c1c(NC(=O)C2COc3ccccc3O2)sc2c1CCCC2 (centres undefined)	0.7%	16.4	?	17.8	11.6µM*	?
O=C(OCC#CCSc1nnc(-c2cccc3ccccc23)o1)c1ccc(F)nc1	-5.1%	·	·	·	·	·
Oc1ccccc1/C=N/Nc1nn[nH]n1	6.8%	-4.0	-7.0%	-25.9	-7.6%	-7.8%
CC(C)(C)C(=O)[C@@H]1[C@@H]2C(=O)N(Cc3ccccc3)C(=O)[C@@H]2[C@H]2c3ccccc3C=CN12	70.8µM*	·	·	·	·	-12.2%
CCOC(=O)C1(C)CCN1C(=O)c1cc(F)cc(F)c1 (centres undefined)	·	·	-3.9%	2.5	-4.2%	·
COc1cccc(C(=O)N2CCCc3ccccc32)c1OC	·	·	?	23.8	-7.7%	·
